# Source: PubChem (National Center for Advancing Translational Sciences (NCATS))
# HPGD inh: blocks human HPGD enzyme activity; purified HPGD, NADH fluorescence kinetic, PGE2 substrate; hit rate 4.3% among 150,000; P15428; Potency, µM, for inactives: top-dose activity change, negative = inhibition, usual class: inhibitors; note: potency is the fitted concentration of half-maximal effect
# Target sequence (P15428 whole entry, looked up): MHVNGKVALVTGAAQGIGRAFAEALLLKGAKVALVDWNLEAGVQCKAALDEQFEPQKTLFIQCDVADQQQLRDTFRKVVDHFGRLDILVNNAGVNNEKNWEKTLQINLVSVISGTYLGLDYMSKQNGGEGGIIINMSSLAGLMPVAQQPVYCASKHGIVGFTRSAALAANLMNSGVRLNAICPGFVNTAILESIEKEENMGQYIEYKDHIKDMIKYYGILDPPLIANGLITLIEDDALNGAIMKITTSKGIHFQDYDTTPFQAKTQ
#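 20 nM HPGD preincubated 15 min at room temperature with compound in 50 mM Tris-HCl pH 8, 0.01% Tween 20. Started with 1 mM NAD+ and 30 uM prostaglandin E2; NADH fluorescence (360/450 nm) read 5 times over 30-s intervals, last minus first.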
# IMPase Li cell: IMPase inhibition in cells with lithium potentiation; CHO-M1 cells, IP1 TR-FRET (IP-One), carbachol + lithium; Potency, µM (doses to about 59.4 µM), for inactives: top-dose activity, negative = IMPase inhibition, usual class: inhibitors; hit rate 0.35% among 210,000; active = well fitted inhibition curve with a large enough effect; inconclusive = small, poorly fitted or top-dose-only effect; inactive = no such curve, though single readings can be large or run the other way;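 note: IP1 builds up when IMPase is blocked and the TR-FRET signal falls; potency is the fitted concentration of half-maximal effect; plate controls were basal vehicle for no effect and high inhibitor control for full effect; nearly all actives have a fitted effect of over 50% in size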
#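 Readout is a homogeneous TR-FRET IP1 immunoassay (Ex 320, Em 665 and 620), where raised cytosolic IP1 lowers signal. Cells were CHO-M1 treated 30 min at 37C with test compounds plus a little lithium; AC50 values came from Hill-equation fitting.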
# ALDH1A1 inh: ALDH1A1 (human) enzyme inhibition | hit rate 7.3% among 220,000 | P00352 | Purified ALDH1A1, NADH fluorescence, propionaldehyde substrate | Potency, µM (top dose mostly 75.3 µM), without a hit: at the highest dose activity, negative = inhibition, hits mostly inhibitors;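 note: potency is the fitted concentration of half-maximal effect; plate controls were no enzyme wells and a reference inhibitor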
# IMPase inh: membrane-permeable compound that blocks inositol monophosphatase | 120,000 tested, under 10 active | CHO-M1 cells, IP1 accumulation, HTRF TR-FRET ratio | AID 901 | P97697 | inhibition (IP1 accumulation), % at 46.1 µM; active = well fitted curve in the direction sought with a large enough effect in the signal ratio, not every such curve was filed as active; inconclusive = small, poorly fitted or top-dose-only effect, or a change in a side signal; inactive = no such curve, though single readings can be large or run the other way; the % refers to the signal ratio;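 note: cells stimulated with carbachol in lithium chloride buffer; plate controls were DMSO basal wells for no effect and reference inhibitor wells for full effect; higher means more IMPase inhibition seen as more IP1 and lower FRET ratio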
# Target sequence (P97697 whole entry, looked up): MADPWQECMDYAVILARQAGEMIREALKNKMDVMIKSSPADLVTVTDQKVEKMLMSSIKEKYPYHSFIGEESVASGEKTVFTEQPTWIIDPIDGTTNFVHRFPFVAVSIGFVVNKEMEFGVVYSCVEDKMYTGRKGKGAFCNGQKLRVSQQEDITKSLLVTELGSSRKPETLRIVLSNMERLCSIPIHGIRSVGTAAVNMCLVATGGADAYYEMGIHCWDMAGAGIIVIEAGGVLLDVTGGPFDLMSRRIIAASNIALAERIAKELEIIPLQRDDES
#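 CHO-M1, 2000 cells/well, cultured 16–30 h; cpd up to 46 uM; carbachol (50 uM solution, stimulation buffer w/ 50 mM LiCl, pH 7.4), 30 min 37C; IP-One TR-FRET, 10 min RT; Ex 320/Em 665, 620; Hill-fit AC50.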
# PNC inhibitor: inhibitors of perinucleolar compartment assembly | PC3M PTB-GFP, PNC prevalence imaging, 16 h; active compounds read low | activity change (PNC), negative = inhibition, % at 10 µM | hit rate 3.1% among 140,000 | AID 2417;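 active = readout at or below -70, meaning at least 70% loss of cells showing the perinucleolar compartment, a nuclear body marking cancer cells; inconclusive = readout between -30 and a set limit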;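 note: plate controls were DMSO wells for no effect and camptothecin positive control wells for full effect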
#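 Read-out is percentage of cells bearing a perinucleolar compartment, from automated 20x imaging of fixed, Hoechst-stained PC3M PTB-GFP cells. Cells were seeded 4 h, then exposed 16 h to compound (23 nl of library stock) in duplicate plates.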
# * marks the source's active call; other numbers are inactive results; ? = inconclusive; · = no result shown; [ ] = another dose, or the depositor's remark. Shown are actives, neighbours in structure and some others; about 11% of the full set was active somewhere. Unless noted, calls come from the whole dose curve; as a rule, active = well fitted inhibition curve with a large enough effect (not every such curve was filed as active); inconclusive = small, poorly fitted or top-dose-only effect, or another doubt; inactive = no such curve, though single readings can be large or run the other way. Unless noted, % is set by controls: 0 for no effect and ±100 for the full control effect.
SMILES,HPGD inh,IMPase Li cell,ALDH1A1 inh,IMPase inh,PNC inhibitor
O=C(CSc1nnc(-c2ccccc2Cl)o1)N1CCCc2ccccc21,·,·,·,14.0,·
CCOC(=O)N1CC=C2C(C#N)=C(N)C(C#N)(C#N)[C@H](c3cccs3)C2C1 (stereo not given in full),-11.8%,9.4%,-6.3%,3.8,-100.0*
CC(=O)c1c(C(=O)O)[nH]c(C(=O)O)c1C,·,-5.9%,5.3%,·,·
Fc1ccccc1CSc1nnc(-c2cccnc2)o1,·,6.1%,-2.2%,·,·
S=c1[nH]nc(-c2ccc(Br)o2)n1Cc1ccccc1,28.2µM*,24.2%[38.3 µM],1.41µM*,-12.2,-11.4
Cc1ccc(C(=O)c2coc3cc([N+](=O)[O-])c(O)c([N+](=O)[O-])c23)cc1,14.1µM*,9.8%,?,10.3,43.1
O=C(NC1CCCc2ccccc21)C1CCN(S(=O)(=O)N2CCCCCC2)CC1 (stereo not given),-5.9%,13.1%[38.3 µM],4.47µM*,-3.1,-20.9
N#Cc1ccc(NC(=O)COC(=O)C2Cc3ccccc3CN2C(=O)c2ccccc2)cc1 (stereo not given),-11.6%,12.0%,5.0%,·,-97.8*
CCc1ccc(CN2CCN(C(=O)c3cccc(OC)c3OC)CC2)cc1,-11.0%,5.3%,?,-11.1,-100.0*
CCOc1ccc(CNC(=O)C(CC)n2nc(C)n3c(cc4occc43)c2=O)cc1OC (stereo not given),-5.5%,-9.0%[38.3 µM],-2.2%,-11.8,-89.4*
Cc1nc2ccccc2c(=O)n1/N=C/c1ccccn1,-8.1%,2.6%[38.3 µM],-8.1%,2.2,6.2
NCC(=O)Nc1ccccc1,-3.6%,-2.0%,3.2%[13.5 µM],·,·
CCCc1c(OCC(O)COc2ccc3c(=O)cc(C(=O)O)oc3c2CCC)ccc(C(C)=O)c1O (stereo not given),17.8µM*,-1.9%,-10.9%,·,·
COC(=O)NCc1ccc2c(c1)OCO2,-6.8%,20.9%[38.3 µM],-4.0%,7.2,?
N#Cc1cccc(NC(=O)N2CC[C@@]3(CCCN(C(=O)c4csnn4)C3)C2)c1,-11.2%,1.6%,7.7%,·,·
Cc1cccc(C)c1NC(=O)c1cn(-c2ccccc2)nc1-c1ccccc1,-7.6%,1.4%,11.4%,·,-25.3
Cc1sc2ncnc(SCC(=O)NC(C)(C)C)c2c1C,·,2.4%,-1.6%,·,·
Cc1cc(-c2csc(N)n2)c(C)n1CCC(C)C,-9.3%,24.4%[38.3 µM],?,4.9,?
CCOCC(=O)Nc1cc(C)on1,·,-8.1%,-7.1%,·,·
O=C(NNC(=O)c1nn(-c2ccc(F)cc2)ccc1=O)c1ccccc1Cl,·,·,3.4%,·,·
C=CC(=O)CC,-2.3%,2.1%,2µM*,·,·
CO[C@]1(NC(=O)C2SC(=C(C(N)=O)C(=O)O)S2)C(=O)N2C(C(=O)O)=C(CSc3nnnn3C)CS[C@H]21 (stereo not given in full),1.0%,1.8%,8.1%[20.9 µM],2.0[20.6 µM],·
COc1cc2c(cc1NC(=O)CSc1nnc(Cc3cccs3)n1C)oc1ccccc12,-17.0%,25.8%[38.3 µM],14.1µM*,-2.7[1.84 µM],?
O=C(C[n+]1cc(-c2ccccc2)n2c1CCC2)c1cccs1,·,13.0%,4.4%,·,·
Cc1ccccc1N=C1N=C(N)c2ccccc21,-0.5%,-6.4%,10.6%,0.0,-95.7*
SMILES,HPGD inh,IMPase Li cell,ALDH1A1 inh,IMPase inh,PNC inhibitor
CCOC(=O)c1cc(CC)sc1NC(=O)c1ccc(N2CCOCC2)c([N+](=O)[O-])c1,-10.9%,-11.9%[38.3 µM],10.4%,?,-25.1
COc1ccc(/C=C(/NC(=O)c2ccccc2Cl)C(=O)O)cc1,·,-1.5%,-1.3%,·,·
O=C1c2ccccc2COc2ccc(O)cc21,-11.7%,-8.7%[38.3 µM],?,-7.0,35.2
Cc1ccc(C(=O)OCc2nnc(-c3ccccc3)o2)o1,7.08µM*,25.7%[38.3 µM],-6.5%,14.4,19.3
C[C@@H](C(=O)NCCc1c[nH]c2ccccc12)[C@H]1C[C@]1(C)[C@H](NC(=O)OCc1ccccc1)c1ccccc1,-19.2%,19.9%,10µM*,·,28.8
CCC(=O)/C=C1\Sc2ccc(OC)cc2N1CC,28.2µM*,21.9%[38.3 µM],?,1.3,-7.5
C#C[C@H](N)CCC(=O)O,·,·,·,2.2,·
COc1ccc(OC)c(/C=C/C(=O)NC2=NCCS2)c1,·,11.2µM*,?,·,·
COc1cccc([C@@H]2Oc3ccc(OC)cc3C[C@H]2OC(=O)NCc2ccco2)c1,-16.1%,-9.3%,?,·,·
NC1=NC(c2ccc(F)cc2)n2c(nc3ccccc32)N1 (stereo not given),-19.6%,-4.2%[38.3 µM],8.0%,-2.9,19.3
CC(=O)c1cnc2cc(-c3ccccc3)nn2c1C,?,?,?,0.7,?
N/C(Cc1cccc2ccccc12)=N\OC(=O)Cc1cccs1,28.2µM*,28.9%,?,·,-21.0
CCNc1nc(-c2ccc(OC(F)F)cc2)c(C)s1,·,7.4%,?,·,·
O=C(O)c1ccc(CN2CCCCC2)o1,-5.9%,5.1%[38.3 µM],7.3%,0.7,-28.1
CC(=O)Nc1ccc(-c2cn3ccsc3n2)cc1,-8.3%,12.2%[38.3 µM],0.7%,0.9,?
c1ccc(-c2nn3nnnc3c3ccccc23)cc1,-12.0%,6.7%,3.4%,0.7,-27.6
COCCC(=O)N1CCCC(CCC(=O)NCc2ccc(F)c(F)c2)C1 (stereo not given),·,-1.5%,1.8%,·,·
Cc1cc(C)c(S(=O)(=O)NCC2CCC(C(=O)NCCCN3CCOCC3)CC2)c(C)c1 (stereo not given),-0.8%,5.6%[38.3 µM],4.7%,1.8,-9.7
Cc1ccc(-n2c(C)cc(C3N=C(N)Nc4nc5ccccc5n43)c2C)c(C)c1 (stereo not given),-6.3%,40.6%[38.3 µM],12.6µM*,9.9,14.4
Cc1ccc(C(C(=O)NC2CCCCC2)N2CCCC2)cc1 (stereo not given),-15.1%,25.4%,11.4%,?,-112.1*
COc1ccc(-c2csc(Nc3ccccc3)[n+]2Cc2ccccc2)cc1,·,16.9%,?,·,·
CCc1nc(N[C@@H](Cc2c[nH]c3ccccc23)C(=O)O)c2oc3ccccc3c2n1,-1.2%,-8.8%[38.3 µM],2.9%,6.0,15.8
CCS(=O)(=O)N1Cc2ccccc2CC1C(=O)OCC(=O)Nc1ccc(C)cc1 (stereo not given),-12.6%,8.5%[38.3 µM],?,5.7,60.1
O=C(COC(=O)c1ccc(Cl)s1)c1cc2ccccc2o1,35.5µM*,17.1%[38.3 µM],?,0.7,?
CCOc1ccc(N2C(=O)CC(NCCc3ccncc3)C2=O)cc1 (stereo not given),-6.3%,-6.8%[38.3 µM],?,4.8,?
Cc1nc2ccc(NC(=O)Cc3ccc4c(c3)OCCO4)cc2s1,-10.7%,2.5%,13.7%,-0.1,-11.7
